# PubChem BioAssay (EPA / NIEHS)
# The source made the active and inactive calls. The calls were made as follows: active = hit-call score of the fitted dose curve at least 0.9, where 1 is the maximum; inactive = score below 0.9.
# Read-out: MYC, MYC (gene 4609)
# Experiment: LTEA_HepaRG_MYC: Life Technologies and Expression Analysis (LTEA) Assay for MYC using HepaRG (AID 2283518)
# Settings: mRNA level, 48 h; actives raise or lower the signal
# Experimental: LTEA_HepaRG is a cell based, multiplexed-readout assay that uses HepaRG, a human liver cell line, with measurements taken at 48 hours after chemical dosing on a 96-well plate.LTEA_HepaRG_MYC is one of 102 assay component(s) measured in the LTEA HepaRG cell culture assay. It is a marker of Cell proliferation, survival, death.Data from the assay component LTEA_HepaRG_MYC was analyzed into 1 endpoint. This assay endpoint, LTEA_HepaRG_MYC, was analyzed with bidirectional fitting relative to DMSO as the negative control and baseline of activity. Using a type of inducible reporter, measures of mRNA induction for gain or loss-of-signal activity can be used to understand regulation of transcription factor activity. To generalize the intended target to other relatable targets, this assay endpoint is annotated to the dna binding intended target family, where the subfamily is basic helix-loop-helix leucine zipper.
# A total of 1060 chemcials from the ToxCast library were tested in eight-point concentration-response experiments. Cell culture and cytotoxicity assays were conducted at Thermo Fisher Scientific's Custom Services facility (Madison, WI). A single lot of human HepaRG cells (Thermo Fisher Scientific, Frederick, MD) was used for the cell culture experiments. 96-well format collagen type I coated plates of human HepaRG cells were prepared using established methods. Briefly, cryopreserved HepaRG cells were thawed, plated at a density of approximately 100,000 cells/well in HepaRG Thaw, Plate, and General Purpose media (HPRG770, Thermo Fisher Scientific), and incubated for 48 hours. 0.5% DMSO was selected as vehicle control to balance the requisite need of DMSO in HepaRG cultures to maintain differentiation (for example, baseline metabolism, proportions of hepatocytes vs. cholangiocytes), while enabling further hepatic receptor pathway activation (for example, PXR and CAR) in response to chemical exposure. 48 hours after plating, the culture medium was replaced with HepaRG Serum-Free Incudtion Media. Cells were exposed to each test chemical in duplicate and maintained in CO2 incubators for another 48 hours. Chemical plates were thawed to room temperature and 200x concentrations of treatment groups were prepared. 8-point conentration-reponse curves were made with the highest exposure at 100 uM, followed by half-log dilutions, all in 0.5% DMSO. Each test plate contained variouse controls, induction positive controls (1mM phenobarbital), cytotoxicity positive controls ([…] aflatoxin B1), vehicle controls (0.5% DMSO), and total lysis controls (0.5% DMSO). Cell morphology images were taken using an Essen IncuCyte FLR automated microscope, with six 96-well plates imaged in about 24 minutes. Images were captured and exported and JPEG files. Spent culture media was transfered to black-well plates for the LDH assay, and remaining media was sorted at -80 C for later use. Cells were treated with RLT buffer and frozen until shipped for gene expression analysis. Total RNA was isolated from the cell suspension in 75 uL of Buffer RLT (Qiagen, Germantown, MD 20874) by Quintiles/Expression Analysis (Durham, NC) using a custom isolation procedure. Total RNA from each plate well was transferred to a preamplification plate. Fluidigm's 96.96 Dynamic ArrayTM (Fluidigm, Amsterdam, the Netherlands) technology was used for gene expression analyses by quantitative reverse transcription polymerase chain reaction (qRT-PCR, performed by Quintiles/Expression Analysis, Durham, NC)89. Standard TaqManTM Assays (Applied Biosystems/ThermoFisher Scientific, Foster City, CA) were used to assess the expression of 93 genes selected based on their selectivity and sensitivity to important hepatic receptors known to be modulated by environmental chemicals; importance in human hepatocyte functionality; and hepatotoxicity. […]
Compound,outcome,AC50
CCCCCCCCN(C)CCCCCCCC,inactive,
Cc1c2ccccc2c(C)c2c1ccc1ccccc12,,63.7 µM (active)
CCCCCCCCCCCCO,inactive,
Cc1cc(F)ccc1-c1cc(N2CC[C@@H](O)[C@H]2CO)ncc1N(C)C(=O)C(C)(C)c1cc(C(F)(F)F)cc(C(F)(F)F)c1,,17.3 µM (active)
C[C@]12CC[C@@H]3c4ccc(O)cc4CC[C@H]3[C@@H]1CC[C@H]2O,inactive,
CC(C)(c1cc(Br)c(O)c(Br)c1)c1cc(Br)c(O)c(Br)c1,,89.5 µM (active)
Cc1occc1C(=O)Nc1ccc(C(=O)N2CCC(F)(F)/C(=C\C(=O)N3CCC(N4CCCCC4)CC3)c3ccccc32)cc1,inactive,
O=C1O[C@H]([C@@H](O)CO)C(O)=C1O,inactive,
CC[C@@H]1C[C@H](N(Cc2cc(C(F)(F)F)cc(C(F)(F)F)c2)C(C)=O)c2cc(C(F)(F)F)ccc2N1C(=O)OC(C)C,inactive,
CCCCCCCCCC(=O)O,inactive,
c1ccc2ccccc2c1,inactive,
CO[C@H]1/C=C/O[C@@]2(C)Oc3c(C)c(O)c4c(O)c(c(/C=N/N5CCN(C)CC5)c(O)c4c3C2=O)NC(=O)/C(C)=C\C=C\[C@H](C)[C@H](O)[C@@H](C)[C@@H](O)[C@@H](C)[C@H](OC(C)=O)[C@@H]1C,inactive,
CCCCCCCC[Si](OCC)(OCC)OCC,inactive,
CCN(Cc1cccc(S(=O)(=O)O)c1)c1ccc(C(=C2C=CC(=[N+](CC)Cc3cccc(S(=O)(=O)O)c3)C=C2)c2ccccc2S(=O)(=O)[O-])cc1,inactive,
CC1=CC(=O)/C(=C(/C)O)C(=O)O1,inactive,
Cc1cn([C@H]2C[C@H](N=[N+]=[N-])[C@@H](CO)O2)c(=O)[nH]c1=O,inactive,
c1ccc(C[n+]2cccc3ccccc32)cc1,,34.6 µM (active)
O=C1CCC(C2CCCCC2)CC1,inactive,
CCCCCCCCCCCC[N+](C)(C)C,,75.8 µM (active)
CN1C(=O)N(c2ccccc2Br)Cc2cnc(Nc3ccc4c(c3)OCC(CO)O4)nc21 (stereo not given),inactive,

Compound,outcome,AC50
CCCOC(=O)c1cc(O)c(O)c(O)c1,inactive,
O=C(Nc1ccc(Cl)cc1)Nc1ccc(Cl)c(Cl)c1,,28.6 µM (active)
C[C@]12CC[C@@H]3c4ccc(O)cc4CC[C@H]3[C@@H]1CCC2=O,inactive,
Cc1cccc2ccccc12,inactive,
COc1cc(C(=O)NC2CCN(C)CC2)ccc1Nc1ncc2c(n1)N(C1CCCC1)CC(F)(F)C(=O)N2C,,14.7 µM (active)
O=C1c2ccccc2C(=O)N1CCc1noc(-c2ccc(CN3CCCCCC3)s2)n1,inactive,
CC/C(=C(/CC)c1ccc(O)cc1)c1ccc(O)cc1,inactive,
OC12N=C(c3ccccc3)SC1Cc1cc(Cl)ccc12 (stereo not given),,16.1 µM (active)
O=c1c(-c2ccc(O)cc2)coc2cc(O)cc(O)c12,inactive,
COc1cccc([C@H](O)C2CCN(CCc3ccc(F)cc3)CC2)c1OC,inactive,
CC(C)(C)c1cc(/C=C2\SC(N)=NC2=O)cc(C(C)(C)C)c1O,,28.9 µM (active)
CCCCCCCCOc1ccc(C(=O)c2ccccc2)c(O)c1,inactive,
CN(C)c1ccc(C(=C2C=CC(=[N+](C)C)C=C2)c2ccc(N(C)C)cc2)cc1,,12 µM (active)
CCOC(=O)O[C@H](C)OC(=O)c1ccc2c(c1)cc(C(=O)NC1CCN(C(C)C)CC1)n2Cc1cc(-c2ccc(Cl)s2)on1,inactive,
CN(C[C@@H](CC[N+]12CCC(C3CCCCC3)(CC1)CC2)c1ccc(Cl)c(Cl)c1)C(=O)c1cc(C(F)(F)F)cc(C(F)(F)F)c1,,87.2 µM (active)
CCCCCCCCOC(=O)c1cc(O)c(O)c(O)c1,inactive,
NC(=O)c1nc(-c2cccc(-c3cc(F)ccc3OCC(F)(F)C(F)(F)F)c2)n[nH]1,inactive,
CC1(C)NC(=O)N(c2ccc([N+](=O)[O-])c(C(F)(F)F)c2)C1=O,,81.8 µM (active)
O=C(O)Cc1cc(I)c(Oc2ccc(O)c(I)c2)c(I)c1,,91.3 µM (active)
CCCCCc1ccc(N)cc1,inactive,
